A selection: hits, their analogues and other compounds. The true share with any hit is near 6.2%.
HCMV inh: human cytomegalovirus inhibition; 410,000 tested, 4.5% active; activity change, negative = inhibition, % at 57.5 µM; HFF cells, HCMV-luciferase reporter, 72 h; hits give low values; in the data active = activity change below about -60%; inconclusive = no clear call, values can overlap the other calls; inactive = above about -39%
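Compounds were evaluated in HFFs infected with an HCMV luciferase reporter virus (MOI 1 PFU/cell). Luciferase in lysates collected 72 h post infection served as the replication measure.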
MARV entry inh: inhibitors of Marburg virus binding or cell entry. Marburg virus pseudotyped entry inhibition, cell reporter. Potency, µM (doses to about 37.8 µM), for inactives: at the highest dose activity change, negative = inhibition, most hits filed as inhibitors. 300,000 tested, 1.8% active. AID 540276; calls by dose curve; tested in HEK293 cells; also: potency is read from the fitted curve at half-maximal effect
FMDV antiviral: foot and mouth disease virus antiviral activity; Potency, µM (titrated, usually from 57.9 µM), inactives show at the highest dose activity change, negative = inhibition, most hits filed as inhibitors; 410,000 tested, 1.2% active; FMDV antiviral cell-based qHTS; calls by dose curve; tested in HEK293T cells; also: read-out not given here; potency is read from the fitted curve at half-maximal effect; nearly all actives have a fitted effect of over 45% in size
Lassa entry inh: inhibitors of Lassa virus binding or cell entry; Lassa virus pseudotype entry inhibition, cell reporter; Potency, µM (doses to about 37.9 µM), without a hit: at the highest dose activity change, negative = inhibition, actives largely listed as inhibitors; 300,000 tested, 1.2% active; AID 540256; calls by dose curve; tested in HEK293 cells; also: potency is read from the fitted curve at half-maximal effect; nearly all actives have a fitted effect of over 50% in size
* = called active by the depositor; ? = inconclusive; . = no result given; ! = a repeat was not active; [ ] = remark or other dose. % is scaled to controls: 0 for no effect and ±100 for the full control effect.

SMILES	HCMV inh	MARV entry inh	FMDV antiviral	Lassa entry inh
CCC[C@H]1[C@@H](NC(=O)Nc2ccc(OC)cc2)CC[C@@]23CCCN2C(=O)CCC[C@@H]13	-2	.	.	.
Cc1cccc(N2C(=O)/C(=C/c3ccc(N4CCN(C)CC4)o3)C(=O)NC2=S)c1C	-64*	-15%	-17%	-12%
COc1ccccc1C(CNC(=O)CNC(=O)c1cccc(Cl)c1)N1CCCC1 (stereo not given)	4	7.1µM*	-13%	3%
CC(=O)c1cccc(NC(=O)c2noc3c2CC(C)CC3)c1 (stereo not given)	56	.	38%	21%[46.1 µM]
COc1ccc(NC(=O)N2CC3(CCN(C(=O)c4cnccn4)CC3)C2)cc1	.	.	-1%	.
COc1ccc(S(=O)(=O)N2CCCCCC2)cc1C(=O)NCc1ccccc1Cl	-27	-1%	6%	?
Cc1c(Cl)cccc1NC(=O)CN1C(=O)CSc2ccc(S(=O)(=O)N3CCCC3)cc21	51	.	9%	0%[46.1 µM]
COc1ccc(CCC(=O)N2c3ccccc3N=C(c3ccc(C(F)(F)F)cc3)C2C(=O)NC(C)C)cc1 (stereo not given)	3	.	34%	.
O=[N+]([O-])c1ccc(S(=O)(=O)N(CC(O)CN2CCCCC2)c2ccccc2)cc1 (stereo not given)	-9	5%[46.1 µM]	3%	.
COc1ccc2cc(CNCCOCCOCCNCc3ccc4cc(OC)ccc4c3)ccc2c1	-98*	?	40µM*	?
CCN(C(=O)CSc1nc(-c2ccc(C(C)C)cc2)no1)c1ccccc1	-17	.	-25%	?
O=S(=O)(c1ccccc1)N1CCN(Cc2nnc(-c3ccccc3)o2)CC1	-26	.	0%	.
Cc1nn(-c2ccccc2)c(C)c1CC(=O)NCC1Cc2cc(F)cc(-c3cccnc3)c2O1 (stereo not given)	.	.	-11%	.
Cc1ccc([C@H]2C[C@]34CN(Cc5ccccc5)S(=O)(=O)[C@H]3C[C@H]2O4)cc1	-88*	.	.	.
O=C(NCc1ccncc1)c1cc2ccccc2nc1Cl	-79*	10%[46.1 µM]	-11%	17%[46.1 µM]
CC1=C(C(=O)N2CCCCCC2)CC(CC(=O)NC2CCCCC2)C(=O)N1Cc1ccc(C(C)(C)C)cc1 (stereo not given)	-11	.	-18%	.
O=C(Nc1ccc(Cl)cc1)C1CCN(S(=O)(=O)c2ccc(Br)s2)CC1	-96*	-15%[46.1 µM]	?	?
Cn1cc(C(=O)Nc2ccc(C#N)cc2)c2ccccc2c1=O	-67*!	?	-2%	11%
Cc1cc(C)n(-c2cccc(C(=O)NCC3Cc4cc(Cl)cc(-c5cnccn5)c4O3)c2)n1 (stereo not given)	.	.	-18%	.
O=C(Nc1cccc(C2=NCCN2)c1)Nc1cccc(C2=NCCN2)c1	-81*	.	-19%	.
CCCCCCn1c(N2CCC(C)CC2)nc2c1c(=O)[nH]c(=O)n2C	-19	-14%	20µM*	?
Cc1ccccc1C1=NOC2CN(C(=O)/C=C/c3ccccc3)CC12 (stereo not given)	-11	.	.	.
Cc1cc(OCC(=O)N(Cc2ccc(N(C)C)cc2)CC2CCCO2)ccc1Cl (stereo not given)	-20	5%[46.1 µM]	-13%	?
Cc1nc2ccccc2c2c1CC(C(C)(Cl)Br)O2 (stereo not given)	-92*	.	8.9µM*	.
O=C1CCCC(=O)C1C(=O)c1ccc(C(F)(F)F)cc1[N+](=O)[O-]	2	.	.	.
SMILES	HCMV inh	MARV entry inh	FMDV antiviral	Lassa entry inh
NCCNC(=O)c1c(O)c2cccc3c2n(c1=O)CCC3	13	10µM*	-25%	8%
CC1=C(C(=O)O)N2C(=O)C(NC(=O)C(N)c3ccccc3)C2SC1 (stereo not given)	.	.	6%	.
COc1cccc(CN2CCCC(c3nc(-c4ccncc4)ncc3-c3ccccc3C)C2)c1O (stereo not given)	.	.	-12%	.
O=[N+]([O-])c1ccc2nc(-c3ccc(Cl)cc3)[nH]c2c1	-62*	?	-8%	?
Cc1ccc(-c2cn3nc(C)c(C)nc3n2)cc1	-24	0.28µM*	-79%	?
NS(=O)(=O)c1ccc(CCNC(=O)c2ccc([N+](=O)[O-])s2)cc1	-100*	?	0%	?
Fc1ccc(CNC2CCN(Cc3ccccc3)CC2)cc1	46	.	-5%	.
Cc1ccc(C)c(S(=O)(=O)N2CCN(C(=O)Cc3ccsc3)CC2)c1	14	22%	4.5µM*	-29%
COc1ccc(CCNC(=O)CCCCn2c(=O)c3ccccc3n(CC(=O)Nc3c(C)cccc3C)c2=O)cc1OC	-109*	-1%[46.1 µM]	-8%	4%[46.1 µM]
Nc1c(C(=O)c2ccccc2)sc(Nc2ccc(Cl)c(Cl)c2)c1C(=O)Nc1ccccc1	-107*	.	-24%	?
CC(=NNC(=S)Nc1ccccc1)c1ccccn1	-98*	.	58%	.
OC[C@H]1O[C@H](c2ccccc2)C=C[C@H]1OCc1cccc(Br)c1	.	-11%[14.2 µM]	.	.
O=c1oc2ccccc2cc1-c1nc2c(s1)CCCC2	-21	?	-25%	2.9µM*
COc1ccc(-n2c(-c3ccccc3)nnc2-c2ccc(Cl)cc2)cc1	8	10%[46.1 µM]	-13%	1%
O=C(Nc1cccc(C(F)(F)F)c1)n1cc(-c2ccccn2)c(N2CCOCC2)n1	-64*	7%[46.1 µM]	-20%	-14%
CCOC(=O)c1c(NC(=O)C(Sc2ccccc2)c2ccccc2)sc(C(=O)N(C)C)c1C (stereo not given)	-8	?	0%	16µM*
CCOc1cccc2cc(C(=O)NCc3ccccc3)c(=N)oc12	.	.	11%	.
CC(C)NC1CCC(Nc2ccnc3cc(Cl)ccc23)CC1 (stereo not given)	?	2.8µM*	-32%	?
CC(=O)c1ccc2noc(-c3cccc(F)c3)c2c1	?	-30%	-1%	-20%
O=C(Nc1ccc2c(c1)OCO2)C1C=CC(Br)O1 (stereo not given)	.	20%	.	.
C=C1C(=O)[C@]23C[C@H]1CCC2[C@]1(C)CCC[C@@](C)(C(=O)O)C1C[C@@H]3O (stereo not given in full)	-102*	.	25µM*	.
Cc1cc(Nc2cc(F)ccc2C)nc(-n2nc(C)cc2C)n1	-80*	.	-17%	?
CCOC(=O)c1cnc2c(OC)cccc2c1N1CCN(c2ccccn2)CC1	-69*	11µM*	32µM*	?
CCOc1ccc(NC(=O)c2ccc(S(=O)(=O)N(C)C)cc2)cc1	-29	.	?	.
O=C(Nc1ccc2oc(-c3cc(Br)ccc3Cl)nc2c1)c1ccc2ccccc2c1	-93*	.	-11%	1%[46.1 µM]
CCOC(=O)c1ccc(NC(=O)Nc2nncs2)cc1	-75*	.	?	.
CCCN(CC1CC1)c1cc2c(c3c1ccn3C)C1CCC2C1 (stereo not given)	-62*	3.1µM*	-22%	.
COc1ccc(/C=C(\C#N)c2nc(-c3cc4c(ccc5ccccc54)oc3=O)cs2)cc1O	16	.	-5%	3%[46.1 µM]
Cc1ccc(-c2nc(CS(=O)CC(=O)N3CCN(c4cccc(Cl)c4)CC3)c(C)o2)cc1 (stereo not given)	?	12%[46.1 µM]	-6%	-2%[46.1 µM]

Assay outcomes deposited in PubChem BioAssay by National Center for Advancing Translational Sciences (NCATS).
